# Reference: PMC11006913
# Assays:
# Test in all cases: PBM; 200 nM protein, PBS
# Settings in all cases: dsDNA, one strand shown
# HESX1 [1] = molecular target: HESX1 (Homo sapiens, UniProt Q9UBX0 95-180, R165K)
# CRX [2] = molecular target: CRX (Homo sapiens, UniProt O43186 26-111)
# HESX1 [3] = molecular target: HESX1 (Homo sapiens, UniProt Q9UBX0 95-180)
# CRX [4] = molecular target: CRX (Homo sapiens, UniProt O43186 26-111, E42D)
# HESX1 [5] = molecular target: HESX1 (Homo sapiens, UniProt Q9UBX0 95-180, R109Q)
# HESX1 [6] = molecular target: HESX1 (Homo sapiens, UniProt Q9UBX0 95-180, P111T)
# HESX1 [7] = molecular target: HESX1 (Homo sapiens, UniProt Q9UBX0 95-180, F115L)
# CRX [8] = molecular target: CRX (Homo sapiens, UniProt O43186 26-111, R41L)
# HOXB9 [9] = molecular target: HOXB9 (Homo sapiens, UniProt P17482 171-250, T197M)
# HOXC9 = HOXC9 (Homo sapiens, UniProt P31274 178-260, K195R)
# HOXA7 [10] = molecular target: HOXA7 (Homo sapiens, UniProt P31268 116-202)
# ALX4 [11] = molecular target: ALX4 (Homo sapiens, UniProt Q9H161 200-286)
# PRRX1 [12] = molecular target: PRRX1 (Homo sapiens, UniProt P54821 80-166, F113S)
# HOXB6 [13] = molecular target: HOXB6 (Homo sapiens, UniProt P17509 132-218, K202E)
# ALX4 [14] = molecular target: ALX4 (Homo sapiens, UniProt Q9H161 200-286, Q225E)
# HOXA2 [15] = molecular target: HOXA2 (Homo sapiens, UniProt O43364 129-215, R185T)
# HOXB9 [16] = molecular target: HOXB9 (Homo sapiens, UniProt P17482 171-250)
# MSX2 [17] = molecular target: MSX2 (Homo sapiens, UniProt P35548 130-214, R199I)
# ALX1 [18] = molecular target: ALX1 (Homo sapiens, UniProt Q15699 118-204, L144V)
# HOXA2 [19] = molecular target: HOXA2 (Homo sapiens, UniProt O43364 129-215, R185K)
# ALX1 [20] = molecular target: ALX1 (Homo sapiens, UniProt Q15699 118-204, L144R)
# MSX2 [21] = molecular target: MSX2 (Homo sapiens, UniProt P35548 130-214)
# PROP1 [22] = molecular target: PROP1 (Homo sapiens, UniProt O75360 56-141)
# PROP1 [23] = molecular target: PROP1 (Homo sapiens, UniProt O75360 56-141, R99H)
# ALX3 = ALX3 (Homo sapiens, UniProt O95076 139-225, L168Q)
# HOXB9 [24] = molecular target: HOXB9 (Homo sapiens, UniProt P17482 171-250, R186Q)
# PROP1 [25] = molecular target: PROP1 (Homo sapiens, UniProt O75360 56-141, F88S)
# MSX2 [26] = molecular target: MSX2 (Homo sapiens, UniProt P35548 130-214, F161Y)
# HOXA2 [27] = molecular target: HOXA2 (Homo sapiens, UniProt O43364 129-215, Y150S)
# HOXA7 [28] = molecular target: HOXA7 (Homo sapiens, UniProt P31268 116-202, W177C)
# PRRX1 [29] = molecular target: PRRX1 (Homo sapiens, UniProt P54821 80-166)
# HOXA2 [30] = molecular target: HOXA2 (Homo sapiens, UniProt O43364 129-215)
# HOXB6 [31] = molecular target: HOXB6 (Homo sapiens, UniProt P17509 132-218)
# Sequence of HOXB6 (Homo sapiens, UniProt P17509 132-218) (P17509 132-218): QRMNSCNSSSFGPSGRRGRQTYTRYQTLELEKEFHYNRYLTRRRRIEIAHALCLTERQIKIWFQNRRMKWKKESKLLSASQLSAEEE
# Sequence of HESX1 (Homo sapiens, UniProt Q9UBX0 95-180, F115L) (Q9UBX0 95-180 F115L): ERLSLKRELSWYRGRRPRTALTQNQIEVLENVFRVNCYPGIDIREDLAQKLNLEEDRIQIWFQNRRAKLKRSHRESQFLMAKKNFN
# Sequence of HESX1 (Homo sapiens, UniProt Q9UBX0 95-180, P111T) (Q9UBX0 95-180 P111T): as the sequence (Q9UBX0 95-180 F115L) above, with P17T, L21F counted along it
# Sequence of HESX1 (Homo sapiens, UniProt Q9UBX0 95-180, R109Q) (Q9UBX0 95-180 R109Q): as the sequence (Q9UBX0 95-180 F115L) above, with R15Q, L21F counted along it
# Sequence of HESX1 (Homo sapiens, UniProt Q9UBX0 95-180, R165K) (Q9UBX0 95-180 R165K): as the sequence (Q9UBX0 95-180 F115L) above, with L21F, R71K counted along it
# Sequence of HESX1 (Homo sapiens, UniProt Q9UBX0 95-180) (Q9UBX0 95-180): as the sequence (Q9UBX0 95-180 F115L) above, with L21F counted along it
# Sequence of MSX2 (Homo sapiens, UniProt P35548 130-214) (P35548 130-214): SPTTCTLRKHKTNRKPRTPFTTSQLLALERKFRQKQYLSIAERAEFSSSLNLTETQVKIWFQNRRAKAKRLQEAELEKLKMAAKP
# Sequence of PROP1 (Homo sapiens, UniProt O75360 56-141, R99H) (O75360 56-141 R99H): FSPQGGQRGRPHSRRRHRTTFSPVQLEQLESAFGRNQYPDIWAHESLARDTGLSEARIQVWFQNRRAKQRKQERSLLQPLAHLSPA
# Sequence of PROP1 (Homo sapiens, UniProt O75360 56-141, F88S) (O75360 56-141 F88S): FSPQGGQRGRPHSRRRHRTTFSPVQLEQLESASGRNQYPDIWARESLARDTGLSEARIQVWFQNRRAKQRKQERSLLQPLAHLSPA
# Sequence of HOXB9 (Homo sapiens, UniProt P17482 171-250) (P17482 171-250): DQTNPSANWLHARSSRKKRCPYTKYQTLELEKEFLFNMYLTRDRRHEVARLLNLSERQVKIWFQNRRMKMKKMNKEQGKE
# Sequence of HOXB6 (Homo sapiens, UniProt P17509 132-218, K202E) (P17509 132-218 K202E): as the sequence (P17509 132-218) above, with K71E counted along it
# Sequence of HOXA2 (Homo sapiens, UniProt O43364 129-215, Y150S) (O43364 129-215 Y150S): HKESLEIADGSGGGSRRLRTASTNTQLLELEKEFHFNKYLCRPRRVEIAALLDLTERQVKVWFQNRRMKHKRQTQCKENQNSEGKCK
# Sequence of HOXA2 (Homo sapiens, UniProt O43364 129-215) (O43364 129-215): as the sequence (O43364 129-215 Y150S) above, with S22Y counted along it
# Sequence of ALX1 (Homo sapiens, UniProt Q15699 118-204, L144R) (Q15699 118-204 L144R): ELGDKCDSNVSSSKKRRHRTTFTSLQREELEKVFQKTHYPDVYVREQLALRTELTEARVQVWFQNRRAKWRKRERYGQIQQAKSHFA
# Sequence of HOXC9 (P31274 178-260 K195R): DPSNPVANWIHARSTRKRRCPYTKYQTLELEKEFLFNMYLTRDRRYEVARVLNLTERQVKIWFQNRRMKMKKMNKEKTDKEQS
# Sequence of HOXB9 (Homo sapiens, UniProt P17482 171-250, T197M) (P17482 171-250 T197M): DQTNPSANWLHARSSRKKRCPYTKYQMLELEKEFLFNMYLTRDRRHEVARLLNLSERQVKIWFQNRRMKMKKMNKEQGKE
# Sequence of PRRX1 (Homo sapiens, UniProt P54821 80-166, F113S) (P54821 80-166 F113S): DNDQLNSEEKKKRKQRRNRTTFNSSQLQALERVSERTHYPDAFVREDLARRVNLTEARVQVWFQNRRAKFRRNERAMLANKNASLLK
# Sequence of CRX (Homo sapiens, UniProt O43186 26-111, E42D) (O43186 26-111 E42D): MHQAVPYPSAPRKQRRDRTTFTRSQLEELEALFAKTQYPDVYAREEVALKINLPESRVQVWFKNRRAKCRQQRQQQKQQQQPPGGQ
# Sequence of HOXB9 (Homo sapiens, UniProt P17482 171-250, R186Q) (P17482 171-250 R186Q): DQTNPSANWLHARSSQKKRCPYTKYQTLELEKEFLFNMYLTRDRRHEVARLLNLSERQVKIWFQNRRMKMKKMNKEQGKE
# Sequence of HOXA2 (Homo sapiens, UniProt O43364 129-215, R185K) (O43364 129-215 R185K): as the sequence (O43364 129-215 Y150S) above, with S22Y, R57K counted along it
# Sequence of PRRX1 (Homo sapiens, UniProt P54821 80-166) (P54821 80-166): as the sequence (P54821 80-166 F113S) above, with S34F counted along it
# Sequence of HOXA7 (Homo sapiens, UniProt P31268 116-202, W177C) (P31268 116-202 W177C): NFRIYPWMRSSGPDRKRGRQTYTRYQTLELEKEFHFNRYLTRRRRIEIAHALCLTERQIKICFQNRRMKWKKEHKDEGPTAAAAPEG
# Sequence of HOXA2 (Homo sapiens, UniProt O43364 129-215, R185T) (O43364 129-215 R185T): as the sequence (O43364 129-215 Y150S) above, with S22Y, R57T counted along it
# Sequence of CRX (Homo sapiens, UniProt O43186 26-111) (O43186 26-111): as the sequence (O43186 26-111 E42D) above, with D17E counted along it
# Sequence of MSX2 (Homo sapiens, UniProt P35548 130-214, F161Y) (P35548 130-214 F161Y): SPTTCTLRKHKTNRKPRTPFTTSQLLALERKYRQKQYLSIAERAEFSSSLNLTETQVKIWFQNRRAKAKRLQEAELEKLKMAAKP
# Sequence of ALX4 (Homo sapiens, UniProt Q9H161 200-286) (Q9H161 200-286): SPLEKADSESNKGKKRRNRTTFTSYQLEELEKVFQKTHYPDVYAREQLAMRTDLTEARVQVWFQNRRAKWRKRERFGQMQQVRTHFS
# Sequence of PROP1 (Homo sapiens, UniProt O75360 56-141) (O75360 56-141): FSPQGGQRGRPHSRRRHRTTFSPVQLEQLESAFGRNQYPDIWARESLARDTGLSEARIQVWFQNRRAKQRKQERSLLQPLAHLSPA
# Sequence of MSX2 (Homo sapiens, UniProt P35548 130-214, R199I) (P35548 130-214 R199I): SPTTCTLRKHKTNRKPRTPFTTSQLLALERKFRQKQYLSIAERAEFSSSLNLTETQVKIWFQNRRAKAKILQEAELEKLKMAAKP
# Sequence of CRX (Homo sapiens, UniProt O43186 26-111, R41L) (O43186 26-111 R41L): as the sequence (O43186 26-111 E42D) above, with R16L, D17E counted along it
# Sequence of HOXA7 (Homo sapiens, UniProt P31268 116-202) (P31268 116-202): as the sequence (P31268 116-202 W177C) above, with C62W counted along it
# Sequence of ALX4 (Homo sapiens, UniProt Q9H161 200-286, Q225E) (Q9H161 200-286 Q225E): as the sequence (Q9H161 200-286) above, with Q26E counted along it
# Sequence of ALX3 (O95076 139-225 L168Q): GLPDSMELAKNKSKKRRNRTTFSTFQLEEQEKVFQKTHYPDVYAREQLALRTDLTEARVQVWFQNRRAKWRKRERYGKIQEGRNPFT
# Sequence of ALX1 (Homo sapiens, UniProt Q15699 118-204, L144V) (Q15699 118-204 L144V): as the sequence (Q15699 118-204 L144R) above, with R27V counted along it
sequence,measurement,setting,value
ACCGTCCG,binding signal,HESX1 [1],"6.56 upbm affinity estimate (log intensity, higher = more binding, comparable within an allelic series)"
same,binding signal,CRX [2],"8.31 upbm affinity estimate (log intensity, higher = more binding, comparable within an allelic series)"
same,binding signal,HESX1 [3],"6.57 upbm affinity estimate (log intensity, higher = more binding, comparable within an allelic series)"
same,binding signal,CRX [4],"8.44 upbm affinity estimate (log intensity, higher = more binding, comparable within an allelic series)"
same,binding signal,HESX1 [5],"6.49 upbm affinity estimate (log intensity, higher = more binding, comparable within an allelic series)"
same,binding signal,HESX1 [6],"6.5 upbm affinity estimate (log intensity, higher = more binding, comparable within an allelic series)"
same,binding signal,HESX1 [7],"6.47 upbm affinity estimate (log intensity, higher = more binding, comparable within an allelic series)"
same,binding signal,CRX [8],"8.35 upbm affinity estimate (log intensity, higher = more binding, comparable within an allelic series)"
ATAATTGC,binding signal,HESX1 [1],"12.2 upbm affinity estimate (log intensity, higher = more binding, comparable within an allelic series)"
same,binding signal,HOXB9 [9],"10.2 upbm affinity estimate (log intensity, higher = more binding, comparable within an allelic series)"
same,binding signal,HOXC9,"12.6 upbm affinity estimate (log intensity, higher = more binding, comparable within an allelic series)"
same,binding signal,HOXA7 [10],"11.5 upbm affinity estimate (log intensity, higher = more binding, comparable within an allelic series)"
same,binding signal,ALX4 [11],"13.6 upbm affinity estimate (log intensity, higher = more binding, comparable within an allelic series)"
same,binding signal,PRRX1 [12],"11.1 upbm affinity estimate (log intensity, higher = more binding, comparable within an allelic series)"
same,binding signal,HOXB6 [13],"9.97 upbm affinity estimate (log intensity, higher = more binding, comparable within an allelic series)"
same,binding signal,ALX4 [14],"12.7 upbm affinity estimate (log intensity, higher = more binding, comparable within an allelic series)"
same,binding signal,HESX1 [3],"12.4 upbm affinity estimate (log intensity, higher = more binding, comparable within an allelic series)"
same,binding signal,HOXA2 [15],"12.4 upbm affinity estimate (log intensity, higher = more binding, comparable within an allelic series)"
same,binding signal,HOXB9 [16],"11.7 upbm affinity estimate (log intensity, higher = more binding, comparable within an allelic series)"
same,binding signal,MSX2 [17],"12.9 upbm affinity estimate (log intensity, higher = more binding, comparable within an allelic series)"
same,binding signal,ALX1 [18],"11.4 upbm affinity estimate (log intensity, higher = more binding, comparable within an allelic series)"
same,binding signal,HOXA2 [19],"13.2 upbm affinity estimate (log intensity, higher = more binding, comparable within an allelic series)"
same,binding signal,ALX1 [20],"11.1 upbm affinity estimate (log intensity, higher = more binding, comparable within an allelic series)"
same,binding signal,MSX2 [21],"14 upbm affinity estimate (log intensity, higher = more binding, comparable within an allelic series)"
same,binding signal,PROP1 [22],"11.1 upbm affinity estimate (log intensity, higher = more binding, comparable within an allelic series)"
same,binding signal,HESX1 [5],"8.36 upbm affinity estimate (log intensity, higher = more binding, comparable within an allelic series)"
same,binding signal,PROP1 [23],"10.9 upbm affinity estimate (log intensity, higher = more binding, comparable within an allelic series)"
same,binding signal,ALX3,"10.3 upbm affinity estimate (log intensity, higher = more binding, comparable within an allelic series)"
same,binding signal,HESX1 [6],"10.6 upbm affinity estimate (log intensity, higher = more binding, comparable within an allelic series)"
same,binding signal,HOXB9 [24],"11.5 upbm affinity estimate (log intensity, higher = more binding, comparable within an allelic series)"
same,binding signal,PROP1 [25],"7.6 upbm affinity estimate (log intensity, higher = more binding, comparable within an allelic series)"
same,binding signal,MSX2 [26],"13.6 upbm affinity estimate (log intensity, higher = more binding, comparable within an allelic series)"
same,binding signal,HESX1 [7],"7.74 upbm affinity estimate (log intensity, higher = more binding, comparable within an allelic series)"
same,binding signal,HOXA2 [27],"10.8 upbm affinity estimate (log intensity, higher = more binding, comparable within an allelic series)"
same,binding signal,HOXA7 [28],"8.84 upbm affinity estimate (log intensity, higher = more binding, comparable within an allelic series)"
same,binding signal,PRRX1 [29],"13.2 upbm affinity estimate (log intensity, higher = more binding, comparable within an allelic series)"
same,binding signal,HOXA2 [30],"12.2 upbm affinity estimate (log intensity, higher = more binding, comparable within an allelic series)"
same,binding signal,HOXB6 [31],"12 upbm affinity estimate (log intensity, higher = more binding, comparable within an allelic series)"
